Hits are enriched below; roughly 14% of the tested compounds scored in any of these assays.
LmPK inh: LmPK (Leishmania mexicana) enzyme inhibition | Q27686 | 290,000 tested, 0.37% active | Potency, µM (series often up to 57.5 µM), inactives show top-dose activity change, negative = inhibition, most hits filed as inhibitors | purified LmPK, Kinase-Glo ATP luminescence, 1 h; also: potency is read from the fitted curve at half-maximal effect; % is scaled to controls: 0 for no effect and ±100 for the full control effect
Target sequence (Q27686 whole entry, looked up): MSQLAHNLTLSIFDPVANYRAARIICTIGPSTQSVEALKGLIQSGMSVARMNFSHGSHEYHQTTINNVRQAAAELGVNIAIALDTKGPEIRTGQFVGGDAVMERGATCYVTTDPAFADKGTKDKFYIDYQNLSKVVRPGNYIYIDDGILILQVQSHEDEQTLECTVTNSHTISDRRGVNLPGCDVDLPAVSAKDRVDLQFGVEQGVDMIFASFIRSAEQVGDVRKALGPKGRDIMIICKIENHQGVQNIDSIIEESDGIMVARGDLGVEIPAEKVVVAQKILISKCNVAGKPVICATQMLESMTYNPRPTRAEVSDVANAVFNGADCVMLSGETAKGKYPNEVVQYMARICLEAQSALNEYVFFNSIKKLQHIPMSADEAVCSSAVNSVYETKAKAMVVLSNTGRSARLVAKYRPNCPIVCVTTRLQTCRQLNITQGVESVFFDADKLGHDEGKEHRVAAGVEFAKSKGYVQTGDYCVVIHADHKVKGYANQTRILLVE
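Pyruvate kinase activity monitored as ATP production (luciferase luminescence). Conditions: 0.1 nM enzyme, 0.5 mM PEP, 0.1 mM ADP, 1 h, RT; normalized against uninhibited and no-enzyme wells.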
CHX counter: affects cycloheximide protein synthesis inhibition readout, counter-screen | cell reporter, cycloheximide protein synthesis inhibition counterscreen | max response, % | 300,000 tested, 12% active; in the data active = max response mostly above about 13%, no sharp cut-off; inactive = mostly below about 14%; also: read at 38.3 µM for the half of the compounds with a filed dose; 0% is about no effect
Shiga inhibitor: blocks Shiga toxin action in Vero cells | Vero cells, Shiga toxin protein synthesis inhibition reporter | inhibition, % at 38.7 µM | 290,000 tested, 9.2% active; in the data active = inhibition mostly above about 28%, no sharp cut-off; inactive = mostly below about 43%; also: 0% is about no effect
FBPA Giardia inh: blocks Giardia fructose-bisphosphate aldolase activity | 290,000 tested, 0.71% active | Potency, µM (highest dose often 59.6 µM), for the others: at the highest dose activity, negative = inhibition, usual class: inhibitors | purified Giardia FBPA; also: potency is read from the fitted curve at half-maximal effect; % is scaled to controls: 0 for no effect and ±100 for the full control effect; nearly all actives have a fitted effect of over 55% in size
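40 nM FBPA preincubated 10 min at RT with compound (up to 57.5 uM final), then substrate plus GAPDH/TPI/NAD/arsenate coupling and diaphorase/resazurin added. Fluorescence read after 20 min at RT, 525/598 nm.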
NS1 function inh: blocks influenza NS1 protein function; Potency, µM (highest dose often 46.1 µM), without a hit: at the highest dose activity, positive = more growth; 270,000 tested, 0.4% active; AID 2326; calls by dose curve; also: potency is read from the fitted curve at half-maximal effect; actives are rising curves; nearly all actives have a fitted effect of over 50% in size
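OD600 was taken as the measure of yeast growth restored by compound in an NS1-expressing S. cerevisiae strain. Cells had been washed out of glucose medium and diluted 1:100 into galactose -URA medium, pH 6.0.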
Numbers without * were called inactive. Unless noted, calls follow the shape of the dose curve; as a rule, active = well fitted curve in the direction sought with a large enough effect; inconclusive = small, poorly fitted or top-dose-only effect, or another doubt; inactive = no such curve, though single readings can be large; an effect the other way counts as inactive or inconclusive.

Screening Cc1nc(/N=C(\N)N(C)C)[nH]c(=O)c1C returned LmPK inh 5%, CHX counter -3, Shiga inhibitor -11, FBPA Giardia inh -8% and NS1 function inh -6%.
Screening COC(=O)c1ccc(CSC(=N)N)o1 returned LmPK inh -2%, CHX counter 9, Shiga inhibitor 3, FBPA Giardia inh -4% and NS1 function inh 1%.
COc1ccccc1Nc1nc(NCc2ccco2)c2ccccc2n1 was read as LmPK inh 2%, CHX counter 24*, Shiga inhibitor 32, FBPA Giardia inh 0% and NS1 function inh -69%.
Screening COc1ccc(/C=C/C(=O)O/N=C(\N)c2cccnc2)cc1OC returned LmPK inh 0%, CHX counter 29*, Shiga inhibitor 25, FBPA Giardia inh -13% and NS1 function inh -9%.
For COc1nc(C)ccc1-c1noc(-c2cccs2)n1 the results were LmPK inh -11%, CHX counter 58*, Shiga inhibitor 140*, FBPA Giardia inh -4% and NS1 function inh -3%.
Cc1cc(C(=O)Nc2cccc3ccccc23)n(-c2ccccc2)n1 was read as LmPK inh -4%, CHX counter 8, Shiga inhibitor 22 and FBPA Giardia inh -14%.
For COc1cc(NC(=O)Nc2cccc3cccnc23)cc(OC)c1OC the results were LmPK inh -2%, CHX counter 16*, Shiga inhibitor 26, FBPA Giardia inh 3% and NS1 function inh -35%.
Screening O=C(NC(=S)Nc1ccccc1Br)C1CCC1 returned LmPK inh 4%, CHX counter 43*, Shiga inhibitor 50*, FBPA Giardia inh 6% and NS1 function inh -13%.
For O=C(O)c1cccc(N2C(=O)/C(=C/c3ccc([N+](=O)[O-])cc3)C=C2c2ccccc2)c1 the results were LmPK inh 2%, CHX counter 23*, Shiga inhibitor 38* and FBPA Giardia inh -6%.
O=S(=O)(Cc1ccccc1)N(O)c1ccccc1 was read as LmPK inh -4%, CHX counter 10, Shiga inhibitor 5, FBPA Giardia inh -5% and NS1 function inh inconclusive.
Screening Cc1sc2nc(CN3CCCCC3)nc(Cl)c2c1C returned LmPK inh 2%, CHX counter 15*, Shiga inhibitor 14, FBPA Giardia inh -9% and NS1 function inh 4%.
Screening C=CCn1c(NCc2cc(Cl)ccc2O)nc2ccccc21 returned LmPK inh -5%, CHX counter 1, Shiga inhibitor -6, FBPA Giardia inh -2% and NS1 function inh -29%.
CCc1ccc(NC(=S)N(CCCN2CCOCC2)Cc2ccccn2)cc1 was read as LmPK inh -4%, CHX counter 39*, Shiga inhibitor 31*, FBPA Giardia inh 0% and NS1 function inh 8%.
`Cc1cc(N2CCN(c3ccccc3F)CC2)nc2cc(O)ccc12` gave LmPK inh 3%, CHX counter 25*, Shiga inhibitor 95*, FBPA Giardia inh -2% and NS1 function inh -11%.
For Oc1c(C=C2N=c3ccccc3=N2)sc(=S)n1-c1ccc(F)cc1 the results were LmPK inh 1%, CHX counter 0, Shiga inhibitor 13, FBPA Giardia inh 7% and NS1 function inh -8%.
CC(C)c1nnc(NC(=O)C2CCCO2)s1 (stereo not given) was read as LmPK inh 3%, CHX counter 13, Shiga inhibitor 1, FBPA Giardia inh 0% and NS1 function inh 5%.
COc1ccc(C2=NS(=O)(=O)N(C)C(C(=O)Nc3ccc4c(c3)OCO4)=C2)cc1OC was read as LmPK inh -2%, CHX counter 20*, Shiga inhibitor 11, FBPA Giardia inh -6% and NS1 function inh 9%.
CCOC(=O)C1=C(N)OC2=C(C(=O)CCC2)C1c1sccc1C (stereo not given) was read as LmPK inh -2%, CHX counter 1, Shiga inhibitor 17, FBPA Giardia inh -10% and NS1 function inh -3%.
`CCOC(=O)c1sc(=NC(=O)c2cccc(C)c2)n(C)c1C` gave LmPK inh 6%, CHX counter 24*, Shiga inhibitor 123* and FBPA Giardia inh 3%.
